# About 83,000 compounds went through this panel and 20% of them were active in at least one assay; those are over-represented in the sample as a whole.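 The endpoint reported here, percent growth, reads 100 for growth as untreated, 0 for no net growth and -100 for all cells dead.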 Values without a mark were called inactive. The source made the active and inactive calls. Rule for the calls: active = growth percent below 10; inactive = the rest.
# Columns and labels:
# Assay in all cases: NCI-60 one-dose screen, 48 h (100 = growth as untreated, 0 = no growth, -100 = all killed)
# Settings in all cases: 10 µM unless noted
# NCI-H23 lung = system: NCI-H23 lung
# NCI-H226 lung = system: NCI-H226 lung
# NCI-H322M lung = system: NCI-H322M lung
# HOP-62 NSCLC = system: HOP-62 NSCLC
# NCI-H460 lung = system: NCI-H460 lung
# HOP-92 NSCLC = system: HOP-92 NSCLC
# NCI-H522 lung = system: NCI-H522 lung
# A549/ATCC NSCLC = system: A549/ATCC NSCLC
# 786-0 renal = system: 786-0 renal
# COLO 205 colon = system: COLO 205 colon
SMILES,growth (NCI-H23 lung),growth (NCI-H226 lung),growth (NCI-H322M lung),growth (HOP-62 NSCLC),growth (NCI-H460 lung),growth (HOP-92 NSCLC),growth (NCI-H522 lung),growth (A549/ATCC NSCLC),growth (786-0 renal),growth (COLO 205 colon)
O=C(Cn1ccc2ccccc21)Nc1ccc(-c2nc3ccccc3s2)cc1,94%,102%,98.8%,103%,105%,105%,102%,98.3%,103%,101%
Clc1nc(Cl)c2ncn(CC#CCn3cnc4c(Cl)nc(Cl)nc43)c2n1,38.6%,5.54% (active),46.6%,62%,12.5%,-87.6% (active),-71.2% (active),8.8% (active),7.75% (active),-26.9% (active)
COC(=O)c1[nH]cnc1/N=N/N(C)CCO,96.3%,101%,108%,97.4%,105%,128%,92%,109%,93.5%,120%
CCCCCCCCCCCC[n+]1ccccc1,8.58% (active),24.4%,55.7%,-8.28% (active),3.69% (active),-24.8% (active),1.19% (active),9.04% (active),-16.8% (active),-74% (active)
NC1(C(=O)N[C@@H](CCO)c2ccc(Cl)cc2)CCN(c2ncnc3[nH]ccc23)CC1,53%,17.3%,55%,33.9%,24.6%,-13.2% (active),44.2%,56.6%,1.31% (active),32.1%
Cc1ncc(-c2ccnc(Nc3ccc(S(C)(=O)=O)cc3)n2)n1C(C)C,-33.8% (active),6.32% (active),-10.8% (active),-14% (active),-17.2% (active),-4.8% (active),-24.9% (active),1.7% (active),4.84% (active),-27.4% (active)
C=CC(=O)N1CCC(Oc2cc3c(Nc4ccc(Cl)c(Cl)c4F)ncnc3cc2OC)CC1,23.2%,34.9%,12.2%,18.4%,39.3%,-29.7% (active),-49.3% (active),15.7%,23.2%,15%
CC(=O)C1=C(C)NC(SCc2nnc(-c3ccc(C)cc3)o2)=NC1c1ccc(F)cc1 (stereo not given),95.2%,89.6%,92.8%,95.2%,106%,96.4%,85.9%,91.2%,84.6%,115%
CCOc1ccc(N=C(C)Nc2ccc(OCC)cc2)cc1,102%,110%,124%,109%,102%,81.9%,128%,95.3%,104%,102%
CCCCCCCC(=O)SCC/C=C/[C@@H]1CC(=O)NCc2cc(ccn2)C2=N[C@@](C)(CS2)C(=O)N[C@@H](C(C)C)C(=O)O1,2.97% (active),-8.32% (active),-16.8% (active),-19% (active),5.33% (active),-6.63% (active),-13% (active),-6.82% (active),12%,-56% (active)
CCCc1cc2cc(-n3nc(C)c4c3CC(C)(C)CC4=O)cc(NC3CCC(O)CC3)c2c(=O)[nH]1 (stereo not given),29.8%,33.8%,58.2%,28.5%,17.6%,-25.7% (active),40.8%,21%,26.1%,-10.1% (active)
O=C(NC1CCNCC1)c1[nH]ncc1NC(=O)c1c(Cl)cccc1Cl,-12.1% (active),0.903% (active),5.64% (active),-18.5% (active),8.4% (active),-6.06% (active),-23% (active),8.09% (active),2.33% (active),-35.9% (active)
CCNC(=O)Nc1nc2ccc(Oc3ccnc(C(=O)NC)c3)cc2s1,90.1%,84.5%,102%,76.1%,73.4%,70.6%,56.6%,62.4%,88.3%,56.1%
C/C(=N\NC(=O)Cn1c(-c2ccc(S(C)(=O)=O)cc2)nc2ccccc21)c1ccc(Cl)cc1,86.9%,83.4%,94.8%,88.6%,97.3%,98.3%,75.5%,77.6%,102%,93.4%
CN(N)c1nc2sc3c(c2c(=O)[nH]1)CCCC3,93.5%,101%,96.9%,76.6%,104%,107%,89.2%,81.1%,98.2%,100%
O=C(Nc1ccc(N=Nc2ccccc2)cc1)c1cccc2ccccc12,81.2%,78.2%,77.9%,60.5%,61.1%,82.5%,34.9%,46.1%,79.4%,77.1%
O=C(NOC[C@H](O)CO)c1ccc(F)c(F)c1Nc1ccc(I)cc1F,19.6%,49.5%,12.3%,27.7%,54%,-28% (active),44.8%,21.4%,71.2%,0.302% (active)
O=C(Cn1ccnc1)Nc1ccc(-c2nc3ccccc3s2)cc1,57.4%,66.6%,98.3%,83.8%,79.8%,75.8%,74.7%,70.3%,78%,80.8%
Cc1cc(Nc2ncc(Cl)c(Nc3ccccc3S(=O)(=O)C(C)C)n2)c(OC(C)C)cc1C1CCNCC1,-86.5% (active),-64.8% (active),-93.9% (active),-94.5% (active),-86.5% (active),-92.3% (active),-89.3% (active),-99.8% (active),-91.2% (active),-88.2% (active)
C=CCN(/C=C1/C(=O)O[C@H](COC)[C@@]2(C)C1=C(O)C(=O)C1=C2[C@H](OC(C)=O)C[C@]2(C)C(=O)CC[C@@H]12)CC=C,36.7%,24%,-15.1% (active),16.5%,11.2%,-3.58% (active),13.5%,4.59% (active),4.54% (active),17.7%
COc1cc2c(cc1O)c(=O)n(CCN(C)C)c1c3cc4c(cc3ncc21)OCO4,-19.1% (active),-48.7% (active),-5.9% (active),-4.35% (active),-14.8% (active),-16.6% (active),-37% (active),-56% (active),-54.5% (active),45.9%
O=C(N/N=C/c1ccc(Cl)cc1)c1cc(-c2cc3ccccc3o2)nn1-c1ccccc1,92%,91.3%,96.7%,97.3%,106%,-16.5% (active),77.9%,97.9%,95.1%,96.1%
O=C1CC(c2ccc(Cl)cc2)c2ncn(-c3cccc(Cl)c3)c2N1 (stereo not given),72%,71%,91.6%,51.2%,34%,60.8%,27.6%,45.2%,55%,97.7%
COC(=O)[C@]12CC[C@@H](C)[C@H](C)[C@@H]1C1=CC[C@@H]3[C@@]4(C)C(c5cnco5)=C[C@@](C)(CO)C4=CC[C@@]3(C)[C@]1(C)CC2,47.8%,60%,86.5%,93.7%,8.07% (active),41.8%,33.9%,47.1%,70.5%,27.2%
CCOC(=O)C1=C(C)N=C2Sc3cc(OC(F)(F)F)ccc3N2[C@H]1c1ccccn1,48.8%,57.6%,50.2%,47.6%,15.2%,68%,48.5%,30.1%,59.1%,36.7%
C[C@@H](Oc1cc(C(=O)Nc2ccc(C(=O)N3CCN(C)CC3)cc2)nnc1N)c1c(Cl)ccc(F)c1Cl,62.6%,66.9%,92.9%,64.8%,79.8%,48.3%,71.1%,55.8%,67.4%,55.1%
CCCCn1c(C)nc2ccc(Nc3nc(N4CCN(C)CC4)nc4nc[nH]c34)cc21,95.5%,93%,91.3%,90.9%,104%,64.8%,87.2%,94.2%,92.8%,87.9%

# Reference: PubChem BioAssay (NCI)
